Laboratory results published in ChEMBL document CHEMBL1201862, “PubChem BioAssay data set” (2004).
The whole screen tested about 55,000 […], of which about 2,500 (4.5%) were called active. Cut-off read from the data, not from the text of the source: active = GI50 up to about 1.1 µM and inactive = higher. A selection follows. Results with a measured potency or affinity are listed apart.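 Following 48 hours of exposure in 96-well plates, responses at five concentrations were used to interpolate endpoints linearly. The concentration for 50% growth inhibition is given as GI50.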

System: EKVX
Assay: NCI tumour cell line growth inhibition, 48 h

Compared with “[Bis(aminomethyl)pentamethylenesilane]dichloropaltinum(II), CHEMBL2146202”, “[Bis(aminomethyl)ethylmethylsilane]tetrachloroplatinum(IV), CHEMBL2146192” is 1.6-fold higher in GI50: 18.2 µM for the first, 29.6 µM for the second.

“[Bis(aminomethyl)tetramethylenesilane]tetrachloropaltinum(IV), CHEMBL2146189” and “[Bis(aminomethyl)tetramethylenesilane]dichloropaltinum(II), CHEMBL2146205” are within 1.5-fold of each other in GI50: 40.9 µM for the first, 55.6 µM for the second.

First: [Bis(aminomethyl)dimethylsilane]tetrachloroplatinum(IV), CHEMBL2146190
Second: CISPLATIN, CHEMBL11359
The GI50 of the first is 5.4-fold higher: 38.2 µM for the first, 7.1 µM for the second.

Going from “[Bis(aminomethyl)diethylsilane]tetrachloroplatinum(IV), CHEMBL2146203” to “mu-(1,7-nanodiamine-N,N')bis-(cis-aminedichloroplatimum (II)), CHEMBL2146215”, the GI50 rises from 31.6 µM to over 100 µM.

First: [Bis(aminomethyl)dimethylsilane]dichloroplatinum (II), CHEMBL2146201
Second: [Bis(aminomethyl)pentamethylenesilane]tetrachloropaltinum(IV), CHEMBL2146204
The GI50 of the first is higher: over 100 µM for the first, 56.1 µM for the second.

“cis-Bis[[(trimethylsilyl)methyl]amino]tetrachloroplatinum(IV), CHEMBL2146191” showed a GI50 of 4.68 µM.
